# Screening data (PubChem BioAssay)
# FAS-TE inh – FAS thioesterase domain inhibitors, primary screen, biochemical, fluorescence intensity, uHTS. recombinant FAS-TE, OMFH fluorogenic substrate, fluorescence endpoint. inhibition, % at 15 µM. 360,000 compounds, 0.67% hits;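 active = compounds whose normalised, plate-corrected inhibition of enzyme fluorescence in the single-dose primary screen is 50% or more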
# GRIN3A LBD mod – binders of NR3A ligand-binding domain, primary screen, biophysical, differential scanning fluorimetry, uHTS | Glutamate receptor ionotropic, NMDA 3A (GRIN3A) ligand-binding domain | NR3A LBD differential scanning fluorimetry, Tm shift; 0% = protein alone, 100% = glycine-bound protein | Tm shift relative to glycine control, % at 25 µM | 340,000 compounds, 2.5% hits | AID 1259313, 2017;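 active = melting temperature shift of at least 10% of the positive control shift, at one fixed dose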
# NadD block – inhibitors of S. aureus NadD, primary screen, biochemical, colorimetric, uHTS; Nicotinate-nucleotide adenylyltransferase NadD (Staphylococcus aureus N315); purified NadD enzyme, colorimetric absorbance read-out; inhibition, % at 20 µM; 360,000 compounds, 0.78% hits; AID 602399, 2012; in the data active = inhibition above about 26%
# rCAG binder – binders of r(CAG) RNA repeats, primary screen, biochemical, fluorescence. 370,000 compounds, 1.3% hits. inhibition, % at 3 µM. r(CAG) RNA repeat, TO-PRO-1 dye displacement fluorescence. AID 651821, 2012;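 active = inhibition above the plate cutoff, the mean of all test compounds on that plate plus 3 SD, cut at about 35% in these data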;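 note: higher means more dye released from RNA so lower well fluorescence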
# rCAG binder conf – small molecules binding CAG repeat RNA – biochemical, fluorescence, confirmation; inhibition, % at 3 µM; r(CAG) RNA repeat, TO-PRO-1 dye displacement fluorescence; AID 652065, 2013; shares compounds with rCAG binder; 4,300 compounds, 70% hits;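 active = inhibition above a per-plate cutoff, the mean inhibition of sample wells plus 3 SD, cut at about 35% in these data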;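 note: loss of TO-PRO-1 fluorescence as compound displaces dye from 1x1 AA loop RNA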
# dCAG dye counter – displacement of TO-PRO-1 from CAG DNA duplex, counter-screen for rCAG RNA repeat binder project, biochemical, fluorescence, TO-PRO-1 dye, d(CAG) DNA oligo. shares compounds with rCAG binder. d(CAG) DNA oligo TO-PRO-1 dye displacement. inhibition, % at 3 µM. 4,300 compounds, 94% hits. AID 652068, 2013;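 active = inhibition above its plate's cutoff, the mean test-well inhibition plus 3 SD, cut at about 4.8% in these data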;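 note: hits displace the dye from DNA and so lower well fluorescence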
# DNA CAG DR – inhibitors of DNA CAG/GTC TO-PRO-1 complex, dose response, counter-screen for rCAG RNA repeat binder project, biochemical, fluorescence, TO-PRO-1 dye | DNA CAG/GTC duplex TO-PRO-1 dye displacement fluorescence | IC50, µM | shares compounds with rCAG binder | 250 compounds, 20% hits; in the data active = IC50 below about 10 µM
# Numbers stand for hits; i = inactive; nt = no result shown. The list is not random: actives were taken first. Their share in the collection is about 4.3%.
SMILES,FAS-TE inh,GRIN3A LBD mod,NadD block,rCAG binder,rCAG binder conf,dCAG dye counter,others
CCC(Sc1nc(-c2cccc(OC)c2)c(C#N)c(=O)[nH]1)C(=O)Nc1nnc(C(C)C)s1 (configuration not stated),i,i,i,75,75,38,
CCCc1cc2c(OC)ccc(O)c2c(=O)n1C,nt,nt,nt,i,nt,nt,
O=[N+]([O-])c1cc(-c2nnc(N3CCOCC3)c3ccccc23)ccc1N1CCOCC1,i,i,i,89.8,i,i,
COC(=O)c1scc(C#N)c1N/N=C(\C#N)S(=O)(=O)c1ccc(Cl)cc1,i,i,i,40.8,66.1,20.8,
Cc1ccc(F)c(S(=O)(=O)NC(=O)C2(C)CCN2C(=O)CC(c2ccccc2)c2ccccc2)c1 (configuration not stated),i,nt,i,49,43,12,
COc1ccc(CN2C(NC(=O)OCc3ccccc3)=NC3=CC(C)(C)n4c(=O)n(-c5ccccc5)c(=O)n4C32)c(OC)c1 (configuration not stated),nt,nt,nt,i,nt,nt,
O=C(NC(=S)Nc1ccc(S(=O)(=O)Nc2nccs2)cc1)c1ccc(F)cc1,i,i,i,52.9,37.9,13.8,
O=C(Nc1cccc(S(=O)(=O)N2CCCCC2)c1)c1ccccc1NS(=O)(=O)c1ccc(F)cc1,i,18,i,61,76,36,
C=CCN(C(=O)[C@@H](C)[C@@H](O)c1ccc(Cl)cc1)c1ccccc1,nt,nt,nt,i,nt,nt,
O=C(c1cccc(S(=O)(=O)Nc2ccccc2Cl)c1)N1CCN(c2ccccc2O)CC1,i,i,i,41,i,9.3,
COc1ccc(N(CC(=O)Nc2cc(OC)c(OC)cc2C(=O)O)S(=O)(=O)c2c(C)noc2C)cc1,i,i,i,40.8,i,i,
CCc1c(-c2ccccc2)ncn1CCc1ccccc1OC,nt,nt,nt,i,nt,nt,
COc1ccc(NC(=O)CSc2nnc(-c3ccccc3)n2N)cc1,i,i,i,i,nt,nt,
S=c1[nH]nc(-c2cc(-c3ccccc3)n[nH]2)n1/N=C/c1cccc(Cl)c1,i,i,i,35,70,32,DNA CAG DR=i
CCN(CC)S(=O)(=O)c1ccc(N2CCOCC2)c(NC(=O)c2ccc3c(c2)OCCO3)c1,i,i,i,i,nt,nt,
S=c1[nH]nc(-c2cc(-c3ccccc3)n[nH]2)n1N=Cc1cccc(Oc2ccccc2)c1,nt,nt,nt,66,61,31,
CCc1nnc(NS(=O)(=O)c2ccc(NC(=S)NC(=O)/C=C/c3ccc([N+](=O)[O-])cc3)cc2)s1,i,i,i,37.5,i,7.7,
CC(=O)N[C@@H]1C[C@@H]2O[C@@H](CO)CC[C@@H]2O[C@@H]1CCc1ccc(C#CC2(O)CCCC2)cc1,nt,nt,nt,i,nt,nt,
COc1ccc(C(=O)O)cc1NC(=S)NC(=O)/C=C/c1ccc(C(C)C)cc1,i,i,i,57.0,74.9,39.7,
CCn1c(=S)sc2c(=O)n(CC(=O)Nc3ccccc3OC)c(C)nc21,i,i,i,i,nt,nt,
CCOC(=O)CC(=O)CSc1nc(C)cc(C)c1C#N,i,i,i,i,nt,nt,
O=c1[nH]c(/C(Cl)=C/c2c(F)cccc2Cl)nc2cc(Cl)ccc12,i,i,i,i,nt,nt,
COc1ccc(-c2csc(Nc3ccc(S(=O)(=O)Nc4cc(C)on4)cc3)n2)cc1C,i,i,i,92.6,82.2,42.6,
O=C(O)c1cc(N=Cc2c(O)c3ccccc3oc2=O)ccc1O,i,i,i,37.8,i,i,
CCc1nnc(NS(=O)(=O)c2ccc(NC(=S)NC(=O)c3ccc(OC)cc3)cc2)s1,i,i,i,70.5,66.6,33.4,
SMILES,FAS-TE inh,GRIN3A LBD mod,NadD block,rCAG binder,rCAG binder conf,dCAG dye counter,others
CCCCN1CC[C@@H](C)Oc2cc(Br)ccc2S1(=O)=O,nt,nt,nt,i,nt,nt,
O=C(O)CNC(=O)c1cccc(C(F)(F)F)c1,i,i,i,i,nt,nt,
CCOc1ccc(C(=O)Nc2ccc(NC(=O)c3ccco3)c(Cl)c2)cc1Cl,i,i,i,i,nt,nt,
COc1ccccc1NC(=O)/C=C/c1cc([N+](=O)[O-])ccc1OC(F)F,i,i,i,i,nt,nt,
COc1ccc(-c2nnc(SCC(=O)N/N=C(\C)c3ccc(-c4ccccc4)cc3)n2-c2ccc(C)cc2)cc1,nt,nt,nt,i,nt,nt,
COc1cc(/C=C2\C(=O)N(c3ccc(NC(C)=O)cc3)N=C2c2ccccc2)ccc1O,i,i,i,83,70,31,DNA CAG DR=i
CCS(=O)(=O)C1=NN2C(=N)/C(=C\c3ccc(OC(=O)c4ccco4)c(OC)c3)C(=O)N=C2S1,i,i,i,52.3,80.4,47.2,
COc1ccc(-c2ccc(N3C(c4ccsc4)=Cc4ccc(F)cc4C3c3c[nH]c4ccccc34)cc2)cc1 (configuration not stated),i,nt,i,i,nt,nt,
Cc1cc(C)cc(N(CC(=O)NC2CCC(C)CC2)S(=O)(=O)c2ccc(Cl)s2)c1 (configuration not stated),nt,nt,nt,i,nt,nt,
Nc1ccccc1Sc1ccc(C(=O)c2ccccc2C(=O)O)cc1[N+](=O)[O-],i,i,i,63.7,48.1,15.2,
CCN(CC)C(=O)c1ccc2c(c1)NC(=O)C(C)(C)O2,nt,nt,nt,i,nt,nt,
CNc1ccc(Br)cc(C(=O)/C=C/c2cccc(OC)c2)c1=O,i,i,i,36.0,37.1,16.0,
Cc1cc(C(C#N)c2ccc(Cl)cc2)c(Cl)cc1NC(=O)c1cc(I)cc(I)c1O (configuration not stated),57.2,i,51.5,72.8,92.5,78.5,
CCc1nnc(NS(=O)(=O)c2ccc(NC(=O)c3cccc4ccccc34)cc2)s1,i,i,i,63.7,44.1,15.7,
Nc1[nH]c(C(=O)c2ccc(Br)cc2)c(-c2ccccc2)c1C(=O)NCCc1c[nH]c2ccccc12,nt,nt,nt,i,nt,nt,
S=c1[nH]nc(-c2cc(-c3ccccc3)n[nH]2)n1N=Cc1cccc(OCc2ccccc2)c1,nt,nt,nt,77,63,32,
O=C(CSc1nnc(COc2ccccc2)n1-c1ccc(Cl)cc1)Nc1ccccc1-c1ccccc1,nt,nt,nt,i,nt,nt,
CC1=CC2=NC(=O)/C(=C/c3cccs3)C(=N)N2O1,i,i,i,i,nt,nt,
CCCc1ccc(C(C)NC(=S)NCc2ccc(F)cc2)cc1 (configuration not stated),i,i,i,i,nt,nt,
